{
  "source": "ChEMBL document CHEMBL1857833",
  "about": "“Screening and optimization of specific chemical series against human African Trypanosomiasis (HAT)”",
  "note": "Hit rate of the full screen: of about 4,400 compounds, about 390 (8.9%) showed an effect of 50% or more. This excerpt belongs to a sample that is enriched for strong results.",
  "data": [
    {"tested_on": "Trypanosoma brucei", "assay": "DNDI: Inhibition of Human African Trypanosomiasis, SBRI 427, in vitro at 2 ug.mL-1", "format": "functional", "units": {"% inhibition": "%"}, "values": [
      {"smiles": "Cc1ccc(/C(=N/O)N(C)C2CCCCC2)c(Oc2cccc(F)c2)n1", "% inhibition": 10},
      {"smiles": "COc1ccc(Oc2nc(C)ccc2/C(=N/O)NC2CCC2)cc1", "% inhibition": -19},
      {"smiles": "CC1CC(N/C(=N\\O)c2cccnc2Oc2c(F)c(F)cc(F)c2F)CC(C)(C)C1", "note": "(stereo unspecified)", "% inhibition": -10},
      {"smiles": "CC(C)c1cccc(Oc2ccc(/C(=N/O)NCc3ccncc3)cn2)c1", "% inhibition": 100},
      {"smiles": "COC[C@H]1CCCN1Cc1coc(-c2ccc(C)cc2)n1", "% inhibition": -9},
      {"smiles": "O/N=C(/c1ccnc(Oc2ccc(Cl)cc2)c1)N1CC=CCC1", "% inhibition": 8},
      {"smiles": "COc1ccc(Oc2ncccc2/C(=N/O)NCc2ccccc2C)cc1", "% inhibition": 85},
      {"smiles": "Cc1cn(Cc2coc(-c3ccc(C(F)(F)F)cc3)n2)c(C)n1", "% inhibition": 2},
      {"smiles": "COc1ccc(-c2nc(CNC3CCCC(C)C3C)co2)cc1", "note": "(stereo unspecified)", "% inhibition": 2},
      {"smiles": "Cc1cc(C)cc(Oc2ccc(/C(=N/O)NCC3CC3)cn2)c1", "% inhibition": 99},
      {"smiles": "CCOc1ccccc1-c1nc(CNC2CCCCCCCCCCC2)co1", "% inhibition": 99},
      {"smiles": "Cc1nccn1/C(=N\\O)c1ccc(Oc2ccc(Cl)cc2)nc1", "% inhibition": 5},
      {"smiles": "O/N=C(\\NCC1CCCCC1)c1ccnc(Oc2ccc(Cl)cc2)c1", "% inhibition": 98},
      {"smiles": "COc1ccccc1Oc1ncccc1/C(=N/O)Nc1ccccc1", "% inhibition": 62},
      {"smiles": "CCOc1cccc(-c2nc(CN(C)C3CCN(Cc4ccccc4)C3)co2)c1", "note": "(stereo unspecified)", "% inhibition": -2},
      {"smiles": "Cc1cc(C)cc(CN/C(=N\\O)c2ccc(Oc3cccc(C)c3)nc2)c1", "% inhibition": 19},
      {"smiles": "C[C@@H]1C(NCc2coc(-c3cccs3)n2)C[C@H]2C[C@@H]1C2(C)C", "note": "(stereo partly specified)", "% inhibition": 62},
      {"smiles": "O/N=C(\\NCc1ccncc1)c1ccc(Oc2cccc(F)c2)nc1", "% inhibition": 50},
      {"smiles": "COC(=O)c1cn(Cc2coc(-c3ccc(Br)cc3)n2)cn1", "% inhibition": 16},
      {"smiles": "CN(Cc1coc(-c2ccc(F)cc2)n1)C(c1ccccc1)c1ccccc1", "% inhibition": -2},
      {"smiles": "CCOc1ccccc1CN/C(=N\\O)c1cccnc1Oc1ccccc1SC", "% inhibition": 100},
      {"smiles": "COc1ccc(Oc2nc(C)ccc2/C(=N/O)NC2CCC(C)CC2)cc1", "note": "(stereo unspecified)", "% inhibition": 47},
      {"smiles": "O/N=C(/c1ccnc(Oc2cccc3c2CCCC3)c1)N1CCSCC1", "% inhibition": 91},
      {"smiles": "COc1ccc(Oc2nc(C)ccc2/C(=N/O)NC2CCCC2)cc1", "% inhibition": 101},
      {"smiles": "COCC(C)N/C(=N\\O)c1ccc(Oc2cc(C)cc(C(C)C)c2)nc1", "note": "(stereo unspecified)", "% inhibition": 18},
      {"smiles": "C=CCN1CCN(/C(=N\\O)c2ccc(C)nc2OCc2ccccc2F)CC1", "% inhibition": 3},
      {"smiles": "Cc1ccc(/C(=N/O)NC2CCCC2)c(OCC2CCCCC2)n1", "% inhibition": 12},
      {"smiles": "Cc1ccc(/C(=N/O)NCC2CC2)c(Oc2cc(Cl)ccc2Cl)n1", "% inhibition": -4},
      {"smiles": "COCCN/C(=N\\O)c1ccc(C)nc1Oc1ccc(SC)c(C)c1", "% inhibition": 98},
      {"smiles": "Cc1cc(C)cc(CN/C(=N\\O)c2ccnc(Oc3cccc4ccc(C)nc34)c2)c1", "% inhibition": 18},
      {"smiles": "CN(Cc1coc(-c2ccc(C(F)(F)F)cc2)n1)C1CCN(Cc2ccccc2)C1", "note": "(stereo unspecified)", "% inhibition": 0},
      {"smiles": "CN(Cc1coc(-c2ccc(Br)cc2)n1)CC1OCCO1", "% inhibition": 11},
      {"smiles": "Cc1ccc(-c2nc(CN3CCN(c4cc(C)nc5ccccc45)CC3)co2)cc1", "% inhibition": 12},
      {"smiles": "CSc1ccc(Oc2nc(C)ccc2/C(=N/O)N2CCSC2)cc1", "% inhibition": 1},
      {"smiles": "COc1ccc(Oc2ncccc2/C(=N/O)NCc2ccc(C)o2)cc1", "% inhibition": 5},
      {"smiles": "FC(F)(F)Oc1ccc(CNCc2coc(-c3ccc(Br)cc3)n2)cc1", "% inhibition": 8},
      {"smiles": "Cc1cn(Cc2coc(-c3ccc(Cl)cc3Cl)n2)cn1", "% inhibition": 2},
      {"smiles": "CCOc1ccccc1-c1nc(CN(C)C2CCN(C)CC2)co1", "% inhibition": -1},
      {"smiles": "COc1cccc(-c2nc(CN3CCCCC3)co2)c1", "% inhibition": 12},
      {"smiles": "CCCCN(CCC#N)Cc1coc(-c2ccccc2OCC)n1", "% inhibition": -9},
      {"smiles": "CN(CCCNCc1coc(-c2cccc(F)c2)n1)c1ccccc1", "% inhibition": 5},
      {"smiles": "COc1ccc(-c2nc(CNC(C)c3cccc4ccccc34)co2)cc1", "note": "(stereo unspecified)", "% inhibition": 13},
      {"smiles": "CCCC(CCC)NCc1coc(-c2ccc(OCC)cc2)n1", "% inhibition": 99},
      {"smiles": "Cc1ccccc1-c1nc(CN(C)C2CCCCC2)co1", "% inhibition": 10},
      {"smiles": "Cc1ccc(-c2nc(CN(C)C(C)(C)C)co2)cc1", "% inhibition": 22},
      {"smiles": "c1ccc(-c2cn(Cc3coc(-c4cccc5ccccc45)n3)cn2)cc1", "% inhibition": -1},
      {"smiles": "COCC(C)N/C(=N\\O)c1ccc(Oc2cc(C)cc(C)c2)nc1", "note": "(stereo unspecified)", "% inhibition": 1},
      {"smiles": "CSc1ccc(Oc2nc(C)ccc2/C(=N/O)NC2CCC2)cc1", "% inhibition": 3},
      {"smiles": "COc1ccc(-c2nc(CNC3CCN(Cc4ccccc4)C3)co2)cc1", "note": "(stereo unspecified)", "% inhibition": 12},
      {"smiles": "CCOc1ccccc1-c1nc(CNC(CC)COC)co1", "note": "(stereo unspecified)", "% inhibition": 5},
      {"smiles": "Cc1ccc(Oc2ncccc2/C(=N/O)NCc2cc(F)ccc2F)c2c1CCC2", "% inhibition": 28},
      {"smiles": "C=COCCCNCc1coc(-c2ccc(OC)cc2)n1", "% inhibition": -2},
      {"smiles": "Cc1ccccc1-c1nc(CNC23C[C@H]4C[C@@H](C2)C[C@@H](C3)C4)co1", "% inhibition": 49},
      {"smiles": "O/N=C(\\NCc1cc(F)cc(F)c1)c1ccc(Oc2cccc(F)c2)nc1", "% inhibition": 42},
      {"smiles": "CC1CC(C)CN(/C(=N\\O)c2ccc(Oc3cccc4cccnc34)nc2)C1", "note": "(stereo unspecified)", "% inhibition": -24},
      {"smiles": "O/N=C(\\NCc1c(F)cccc1F)c1cccnc1Oc1c(F)c(F)cc(F)c1F", "% inhibition": 2},
      {"smiles": "CCC(NCc1coc(-c2cccc3ccccc23)n1)c1ccccc1", "note": "(stereo unspecified)", "% inhibition": 64},
      {"smiles": "COc1cc(C)ccc1Oc1nc(C)ccc1/C(=N/O)NCC(C)C", "% inhibition": 100},
      {"smiles": "CC(C)c1cccc(Oc2cc(/C(=N/O)NCc3ccncc3)ccn2)c1", "% inhibition": 10},
      {"smiles": "O/N=C(\\NCC1CC1)c1cccnc1Oc1ccc(F)cc1", "% inhibition": 97},
      {"smiles": "CC1CCC(N/C(=N\\O)c2ccnc(Oc3ccc(F)c(Cl)c3)c2)CC1", "note": "(stereo unspecified)", "% inhibition": 42},
      {"smiles": "COc1cccc(-c2nc(CN3CCN(c4ccccn4)CC3)co2)c1", "% inhibition": -9},
      {"smiles": "CCN(CC)Cc1coc(-c2ccc(C)cc2)n1", "% inhibition": 1},
      {"smiles": "CCOc1ccccc1Oc1ncccc1/C(=N/O)N1CCC=N1", "% inhibition": 13},
      {"smiles": "Cc1ccc(CN/C(=N\\O)c2cccnc2Oc2c(F)cccc2F)o1", "% inhibition": 0},
      {"smiles": "COc1ccccc1Oc1ncccc1/C(=N/O)N1CCOCC1", "% inhibition": 16},
      {"smiles": "COc1ccc(CN/C(=N\\O)c2cccnc2Oc2c(F)cccc2F)cc1", "% inhibition": -7},
      {"smiles": "Cc1ccc(/C(=N/O)N2CCCc3ccccc32)c(Oc2cccc(F)c2)n1", "% inhibition": 93},
      {"smiles": "c1ccc(CNCc2coc(-c3cccc4ccccc34)n2)cc1", "% inhibition": 8},
      {"smiles": "COc1ccc(CNCc2coc(-c3ccccc3Br)n2)c(OC)c1", "% inhibition": -13},
      {"smiles": "CCN(Cc1coc(-c2cccc3ccccc23)n1)C(C)C", "% inhibition": -1},
      {"smiles": "O/N=C(\\NC1CCCC1)c1cccnc1OCc1ccccc1", "% inhibition": 53},
      {"smiles": "O/N=C(/c1cccnc1Oc1ccc(F)cc1)N1CCCCCC1", "% inhibition": 1},
      {"smiles": "N/C(=N\\O)c1cccnc1Oc1ccc(F)c(Cl)c1", "% inhibition": 10},
      {"smiles": "COc1ccc(-c2nc(CN(C)Cc3cccc4ccccc34)co2)cc1", "% inhibition": -11},
      {"smiles": "COc1ccc(Oc2cc(/C(=N/O)N3CCC=N3)ccn2)cc1", "% inhibition": 39},
      {"smiles": "Cc1ccccc1-c1nc(CNC2CCCCCC2)co1", "% inhibition": 61},
      {"smiles": "CCOc1ccccc1-c1nc(CN2CCN(C(=O)C3CCCO3)CC2)co1", "note": "(stereo unspecified)", "% inhibition": 8},
      {"smiles": "Clc1ccc(-c2nc(CNC3CCN(Cc4ccccc4)CC3)co2)c(Cl)c1", "% inhibition": 74},
      {"smiles": "c1ccc2c(-c3nc(CNCCN4CCCCC4)co3)cccc2c1", "% inhibition": 14},
      {"smiles": "Cc1cc(C)cc(CN/C(=N\\O)c2ccc(C)nc2Oc2cc(C)cc(C)c2)c1", "% inhibition": 41},
      {"smiles": "Cc1ccccc1-c1nc(CN2CCN(c3cccc(C(F)(F)F)c3)CC2)co1", "% inhibition": 14},
      {"smiles": "CCOc1ccccc1-c1nc(CN(CCOC)C(C)C)co1", "% inhibition": 1},
      {"smiles": "Cc1cccc(Oc2ncccc2/C(=N/O)NCc2ccncc2)c1C", "% inhibition": 5},
      {"smiles": "CCCCC(CC)CNCc1coc(-c2ccccc2Br)n1", "note": "(stereo unspecified)", "% inhibition": 8},
      {"smiles": "Fc1ccc(-c2nc(CN3CCC(N4CCCCC4)CC3)co2)cc1", "% inhibition": 4},
      {"smiles": "CC(NCc1coc(-c2ccc(Br)cc2)n1)C1CCCCC1", "note": "(stereo unspecified)", "% inhibition": 36},
      {"smiles": "CCOc1ccc(-c2nc(CN3CCN(C(=O)c4ccco4)CC3)co2)cc1", "% inhibition": 0},
      {"smiles": "Cc1ccc(/C(=N/O)NCc2ccccc2)c(OCc2ccccn2)n1", "% inhibition": 13},
      {"smiles": "CCOc1ccc(Oc2cc(/C(=N/O)NC3CCCCC3)ccn2)cc1", "% inhibition": 51},
      {"smiles": "CCN(CC)CCNCc1coc(-c2ccccc2Cl)n1", "% inhibition": -11},
      {"smiles": "COc1cccc(-c2nc(CNCc3ccc(C(C)(C)C)cc3)co2)c1", "% inhibition": 5},
      {"smiles": "CCCCN(Cc1coc(-c2ccccc2Cl)n1)c1ccccc1", "% inhibition": 10},
      {"smiles": "Cc1ccc(/C(=N/O)n2ccnc2C)c(OCC(F)(F)F)n1", "% inhibition": 21},
      {"smiles": "Oc1ccc(-c2nc(CNC3CCCCCC3)co2)cc1", "% inhibition": 16},
      {"smiles": "C=COCCCNCc1coc(-c2ccc(C)cc2)n1", "% inhibition": -5},
      {"smiles": "CN(Cc1ccco1)/C(=N\\O)c1ccc(Oc2c(F)c(F)cc(F)c2F)nc1", "% inhibition": -10},
      {"smiles": "O/N=C(\\NCC1CC1)c1ccc(Oc2cccc3c2CCCC3)nc1", "% inhibition": 77},
      {"smiles": "c1ccc(-c2nc(CN3CCC4CCCCC4C3)co2)cc1", "note": "(stereo unspecified)", "% inhibition": 37},
      {"smiles": "COc1ccc(Oc2ncccc2/C(=N/O)NCCSC)cc1", "% inhibition": 10},
      {"smiles": "COc1cc2c(cc1OC)C(C(C)C)N(Cc1coc(-c3ccc(C)cc3)n1)CC2", "note": "(stereo unspecified)", "% inhibition": 27},
      {"smiles": "Cc1ccc(-c2nc(CNC(C)C3CCCCC3)co2)cc1", "note": "(stereo unspecified)", "% inhibition": 25},
      {"smiles": "CCOc1ccccc1N(Cc1ccccc1)Cc1coc(-c2cccc(F)c2)n1", "% inhibition": 1},
      {"smiles": "O/N=C(\\NC1CCCC1)c1cccnc1Oc1ccc2c(c1)CCCC2", "% inhibition": 1},
      {"smiles": "CC1CC(N/C(=N\\O)c2ccc(Oc3c(F)c(F)cc(F)c3F)nc2)CC(C)(C)C1", "note": "(stereo unspecified)", "% inhibition": 22},
      {"smiles": "O/N=C(\\NCc1ccccc1)c1cccnc1Oc1c(F)cccc1F", "% inhibition": 3}
    ]}
  ]
}
